This is an account of results in the OligoGym collection.
Further: reference of the scale not given here.

One assay has as its target NUP54. Put plainly: pooled miR-30 sensor sort-seq; sequence = guide strand. The note with it: shRNA.
For the sequence TAACAGATCTGCATCTATGTAA, the sensor-assay potency score (higher = more potent) was 0.386.

With TTCCTGTTTGATTAGGACCTGT, the sensor-assay potency score (higher = more potent) was 0.0888.

The sequence TTGTTGTTTCAAATGCTGCTTG showed a sensor-assay potency score (higher = more potent) of 0.0156.

For the sequence TTCTAGATCGTCTTTAATGATG, the sensor-assay potency score (higher = more potent) is -1.29.

In the case of TACAGATGTAGTTTGATTCTTT, the sensor-assay potency score (higher = more potent) came out at 0.197.

As for TATATCTTCTAGATCGTCTTTA, the sensor-assay potency score (higher = more potent) turned out to be 0.519.

TAAATAACAACTTCTGTCTGAT displayed a sensor-assay potency score (higher = more potent) of 0.552.

In the case of TTATATCTTCTAGATCGTCTTT, the sensor-assay potency score (higher = more potent) was -0.236.

Regarding TACATTTACAGTAAGGGTCTGG, the sensor-assay potency score (higher = more potent) amounted to 0.14.

Consider ATAAATAACAACTTCTGTCTGA, for which the sensor-assay potency score (higher = more potent) was 1.09.

With TAAACCAGTACTAGTTCCCGTT, the sensor-assay potency score (higher = more potent) is -0.284.

The next assay has as its target NUTF2. The assay is described as above. The note with it: shRNA.
Take TTAATAGGAACATCTGGTGGAA: the sensor-assay potency score (higher = more potent) is -0.0861.

For the sequence TTCTCCTTCACTTCTTTGGGTT, the sensor-assay potency score (higher = more potent) was -0.477.

TAATAGGAACATCTGGTGGAAC: the sensor-assay potency score (higher = more potent) is -1.27.

For TTTTGCATTACTTAAGTCTTTC, the sensor-assay potency score (higher = more potent) was -0.669.

TACAACACAAACTTCTCCCGTC came in with a sensor-assay potency score (higher = more potent) of 0.549.

As to TGCAACTAGTCTAGCATCCAAA, the sensor-assay potency score (higher = more potent) is -1.42.

TTTAATAGGAACATCTGGTGGA: the sensor-assay potency score (higher = more potent) was determined as 0.705.

Turning to TAGTAATGTTGAATGAAGCTGG, the sensor-assay potency score (higher = more potent) was 0.656.

Regarding TTCTTTAATAGGAACATCTGGT, the sensor-assay potency score (higher = more potent) is -0.647.

For the sequence TACTAGAGCAACTTGTCAGTAG, the sensor-assay potency score (higher = more potent) stood at 0.355.

The sequence TATCATTATCAAATAACTGGTA displayed a sensor-assay potency score (higher = more potent) of 0.126.
